What all share (settings): mRNA level, 48 h; actives raise or lower the signal
Read-out in experiment [1]: ABC Transporter (ABCB11), ABCB11 (gene 8647)
The experiment is described as follows: LTEA_HepaRG_ABCB11: Life Technologies and Expression Analysis (LTEA) Assay for ABC Transporter (ABCB11) using HepaRG (AID 2283463). The method in brief: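 HepaRG, 48 h exposure, 8-pt half-log CRC top 100 uM, 0.5% DMSO vehicle, duplicates. Readout: TaqMan qRT-PCR of ABCB11 mRNA, housekeeping-normalized (ACTB/GAPDH/POLR2A). Bidirectional fit vs DMSO baseline.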

Read-out in experiment [2]: ABC Transporter (ABCC2), ABCC2 (gene 1244)
The experiment is described as follows: LTEA_HepaRG_ABCC2: Life Technologies and Expression Analysis (LTEA) Assay for ABC Transporter (ABCC2) using HepaRG (AID 2283464). A digest of the protocol: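 Differentiated HepaRG cells in serum-free induction medium exposed 48 h to eight half-log concentrations up to 100 uM, 0.5% DMSO, in duplicate. ABCC2 mRNA measured by qRT-PCR (TaqMan, Fluidigm), normalized to ACTB, GAPDH and POLR2A. Fitted in both directions against DMSO.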

Read-out in experiment [3]: Broad substrate specificity ATP-binding cassette transporter ABCG2 (Homo sapiens) (UniProt Q9UNQ0)
The experiment is described as follows: LTEA_HepaRG_ABCG2: Life Technologies and Expression Analysis (LTEA) Assay for ABC Transporter (ABCG2) using HepaRG (AID 2283465). The method in brief:
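HepaRG, 48 h exposure, 8-pt half-log series from 100 uM, 0.5% DMSO vehicle, duplicates. Readout: ABCG2 transcript by qRT-PCR (Fluidigm array), housekeeping-normalized; bidirectional curve fit relative to DMSO baseline.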

Read-out in experiment [4]: Peroxisomal acyl-coenzyme A oxidase 1 (ACOX1) gene, ACOX1 (gene 51)
The experiment is described as follows: LTEA_HepaRG_ACOX1: Life Technologies and Expression Analysis (LTEA) Assay for Peroxisomal acyl-coenzyme A oxidase 1 (ACOX1) gene using HepaRG (AID 2283467). The method in brief: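 HepaRG, 48 h chemical exposure, 8-pt half-log series from 100 uM top, 0.5% DMSO vehicle, duplicates. Readout: ACOX1 mRNA by Fluidigm qRT-PCR, housekeeping-normalized; bidirectional fit vs DMSO baseline.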

Read-out in experiment [5]: Alkaline Phosphatase, Placental (ALPP) gene, ALPP (gene 250)
The experiment is described as follows: LTEA_HepaRG_ALPP: Life Technologies and Expression Analysis (LTEA) Assay for Alkaline Phosphatase, Placental (ALPP) gene using HepaRG (AID 2283468).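 For AC50: differentiated human HepaRG liver cells in serum-free induction medium.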 The method in brief:
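HepaRG cells plated 48 h, then exposed in duplicate for 48 h in serum-free induction medium to 8-point half-log series from 100 uM in 0.5% DMSO. ALPP mRNA by TaqMan qRT-PCR, normalized to ACTB/GAPDH/POLR2A; bidirectional fit versus DMSO.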

Read-out in experiment [6]: Bcl-2 (BAD) gene, BAD (gene 572)
The experiment is described as follows: LTEA_HepaRG_BAD: Life Technologies and Expression Analysis (LTEA) Assay for Bcl-2 (BAD) gene using HepaRG (AID 2283469). A digest of the protocol: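 HepaRG, 48 h exposure, 8-pt half-log curve from 100 uM in 0.5% DMSO, duplicates. Readout: TaqMan qRT-PCR for BAD mRNA, housekeeping-normalised (ACTB/GAPDH/POLR2A); gain or loss fitted against DMSO baseline.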

Read-out in experiment [7]: Bcl-2 (BAX) gene, BAX (gene 581)
The experiment is described as follows: LTEA_HepaRG_BAX: Life Technologies and Expression Analysis (LTEA) Assay for Bcl-2 (BAX) gene using HepaRG (AID 2283470). A digest of the protocol: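 Human HepaRG cells treated in duplicate for 48 h across eight concentrations (max 100 uM, 0.5% DMSO); BAX expression measured by qRT-PCR.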

Read-out in experiment [8]: adenosine kinase (ADK) gene, ADK (gene 132)
The experiment is described as follows: LTEA_HepaRG_ADK: Life Technologies and Expression Analysis (LTEA) Assay for adenosine kinase (ADK) gene using HepaRG (AID 2283471). A digest of the protocol: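 Read-out is ADK transcript level measured by qRT-PCR and normalised to three housekeeping genes. Cells are human HepaRG, dosed for 48 h at up to 100 uM in 0.5% DMSO. Gain or loss of signal is fitted against DMSO controls.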

Read-out in experiment [9]: Alpha-fetoprotein (AFP) gene, AFP (gene 174)
The experiment is described as follows: LTEA_HepaRG_AFP: Life Technologies and Expression Analysis (LTEA) Assay for Alpha-fetoprotein (AFP) gene using HepaRG (AID 2283472). A digest of the protocol:
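Measures AFP mRNA change in HepaRG after 48 h chemical exposure (8 half-log concentrations, highest 100 uM, 0.5% DMSO). Fold change relative to DMSO, fitted in both directions.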

A structure can be active in one record and inactive in another. Active and inactive are the calls of the source. Rule for the calls: active = hit-call score of the fitted dose curve at least 0.9, where 1 is the maximum; inactive = score below 0.9.

Chain of Broad substrate specificity ATP-binding cassette transporter ABCG2 (Homo sapiens) (Q9UNQ0 whole entry, looked up): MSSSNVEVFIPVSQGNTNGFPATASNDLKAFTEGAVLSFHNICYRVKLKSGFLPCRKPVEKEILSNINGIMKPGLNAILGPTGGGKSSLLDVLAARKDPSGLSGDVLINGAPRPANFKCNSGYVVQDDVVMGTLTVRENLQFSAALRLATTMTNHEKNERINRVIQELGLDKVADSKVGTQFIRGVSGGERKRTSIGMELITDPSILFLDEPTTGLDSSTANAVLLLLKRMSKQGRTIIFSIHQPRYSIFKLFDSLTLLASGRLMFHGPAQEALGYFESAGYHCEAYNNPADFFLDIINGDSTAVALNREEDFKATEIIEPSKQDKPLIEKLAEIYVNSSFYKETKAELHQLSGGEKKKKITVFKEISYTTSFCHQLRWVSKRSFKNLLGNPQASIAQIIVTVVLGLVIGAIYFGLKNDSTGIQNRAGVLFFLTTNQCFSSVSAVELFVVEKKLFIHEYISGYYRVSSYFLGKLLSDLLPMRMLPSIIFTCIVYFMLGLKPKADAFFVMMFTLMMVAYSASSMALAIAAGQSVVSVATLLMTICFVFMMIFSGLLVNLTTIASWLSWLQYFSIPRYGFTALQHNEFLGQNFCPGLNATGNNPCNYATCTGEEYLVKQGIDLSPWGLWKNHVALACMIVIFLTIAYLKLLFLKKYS

`Cc1[nH]c(=O)n(C(C)(C)C)c(=O)c1Cl`: the outcome in experiment [1], in experiment [2], in experiment [3], in experiment [4], in experiment [5] and in [6] was inactive. In addition, the compound was classed as inactive in [7], in experiment [8] and in [9].
`CCOC1Oc2ccc(OS(C)(=O)=O)cc2C1(C)C` (stereo unspecified): the AC50 – broadly, the concentration giving half of the maximal activity seen – was 73 µM (active) in experiment [1], 60.8 µM (active) in [4], 43.6 µM (active) in experiment [5] and 72.3 µM (active) in experiment [9]. Besides, the call in experiment [2], in experiment [6], in experiment [7] and in experiment [8] was inactive.
As to `N#Cc1c(Cl)c(Cl)c(Cl)c(C#N)c1Cl`, the AC50 is 47.1 µM (active) in [1] and 23.9 µM (active) in experiment [7]. The compound was classed as inactive in experiment [2], in experiment [4], in experiment [6], in [8] and in experiment [9].
With `O=C(O)CCCOc1ccc(Cl)cc1Cl`, the outcome in [1], in [2], in experiment [5], in [6], in experiment [7] and in experiment [9] was inactive. For the same compound, the AC50 in experiment [4] is 20.5 µM (active); in [8], 50.8 µM (active).
With `C[C@H]1[C@H](c2ccc(Cl)cc2)SC(=O)N1C(=O)NC1CCCCC1`, the AC50 was 76.5 µM (active) in experiment [1], 32.1 µM (active) in [5], 77.2 µM (active) in experiment [7] and 36.7 µM (active) in experiment [9]. The result in experiment [2], in experiment [4], in experiment [6] and in [8] was inactive.
As for `OCCOc1ccccc1`, the result in [1], in experiment [2], in experiment [4], in experiment [5], in experiment [6] and in experiment [7] was inactive. Moreover, the result in experiment [8] and in experiment [9] was inactive.
Consider `CCCN(CCC)c1c([N+](=O)[O-])cc(C(F)(F)F)cc1[N+](=O)[O-]`, for which the call in [1], in experiment [2], in [4], in experiment [5], in [6] and in experiment [7] was inactive. The result in [8] and in experiment [9] was inactive.
For the compound `O=C(NC(=O)c1c(F)cccc1F)Nc1ccc(OC(F)(F)C(F)OC(F)(F)F)c(Cl)c1` (stereo unspecified), the result in experiment [1], in experiment [2], in experiment [4], in experiment [5], in experiment [6] and in experiment [7] was inactive. For the same compound, the compound was called inactive in [8] and in experiment [9].
On to `CC1(c2ccc(Oc3ccccc3)cc2)OC(=O)N(Nc2ccccc2)C1=O` (stereo unspecified), for which the AC50 was 8.3 µM (active) in experiment [1]; 79.3 µM (active) in [2]; 26.7 µM (active) in experiment [4]; 11.2 µM (active) in [5]; 12.2 µM (active) in experiment [7]; 73.7 µM (active) in [8]. In [9], the AC50 is 9.81 µM (active). Besides, in experiment [6], the outcome was inactive.
In the case of `CCCN(CCOc1c(Cl)cc(Cl)cc1Cl)C(=O)n1ccnc1`, the half-maximal activity concentration (AC50) is 25.5 µM (active) in [1]; 84.8 µM (active) in [2]; 50 µM (active) in experiment [4]; 35.6 µM (active) in experiment [5]; 50 µM (active) in experiment [7]; 22.5 µM (active) in experiment [9]. Also, the outcome in [6] and in [8] was inactive.
As to `CNC(=O)Oc1ccccc1OC(C)C`, the compound was called inactive in experiment [1], in experiment [2], in experiment [4], in [6], in [7] and in [8]. For the same compound, the compound was classed as inactive in experiment [9].
Take `CC[C@H](C)[C@H]1O[C@]2(C=C[C@@H]1C)C[C@@H]1C[C@@H](C/C=C(\C)[C@@H](O[C@H]3C[C@H](OC)[C@@H](O[C@H]4C[C@H](OC)[C@@H](O)[C@H](C)O4)[C@H](C)O3)[C@@H](C)/C=C/C=C3\CO[C@@H]4[C@H](O)C(C)=C[C@@H](C(=O)O1)[C@]34O)O2` (tested in a mixture with another compound): the AC50 is 15.8 µM (active) in experiment [1]; 30.2 µM (active) in experiment [2]; 30.2 µM (active) in experiment [4]; 9.57 µM (active) in experiment [5]; 7.73 µM (active) in [7]. For the same compound, the result in experiment [6], in [8] and in [9] was inactive.
As to `CC1(C)C(C=C(Cl)Cl)C1C(=O)OC(C#N)c1ccc(F)c(Oc2ccccc2)c1` (stereo unspecified), the outcome in experiment [1], in [4], in experiment [5], in [6], in [7] and in [8] was inactive. Moreover, the compound was classed as inactive in experiment [9]. The AC50 in experiment [2] was 50 µM (active).
`CC(C)(C)C(O)/C(=C\c1ccc(Cl)cc1Cl)n1cncn1` (stereo unspecified): the AC50 is 25.1 µM (active) in experiment [1]; 80.6 µM (active) in experiment [2]; 50 µM (active) in experiment [4]; 22 µM (active) in experiment [5]; 59.4 µM (active) in experiment [7]; 19.8 µM (active) in experiment [9]. In addition, the result in [6] and in [8] was inactive.
For `COP(=S)(OC)Oc1ccc([N+](=O)[O-])cc1`, the outcome in experiment [1], in [2], in [4], in [5], in [6] and in [7] was inactive. Moreover, the compound was classed as inactive in experiment [8] and in [9].
Take `CCC(C)(NC(=O)c1cc(Cl)c(C)c(Cl)c1)C(=O)CCl` (stereo unspecified): the AC50 is 89 µM (active) in experiment [2], 85.1 µM (active) in [4], 92.1 µM (active) in [8] and 76 µM (active) in experiment [9]. Further, the outcome in experiment [5], in experiment [6] and in [7] was inactive.
Take `Clc1ccccc1-c1nnc(-c2ccccc2Cl)nn1`: the result in experiment [1], in experiment [4], in [5], in experiment [6], in experiment [7] and in experiment [8] was inactive. For the same compound, the result in experiment [9] was inactive. Moreover, the AC50 in experiment [3] was 5.64 µM (active).
For `ClC1C(Cl)C(Cl)C(Cl)C(Cl)C1Cl` (stereo unspecified), the call in experiment [1], in experiment [4], in experiment [5], in experiment [6], in experiment [7] and in [8] was inactive. Besides, in experiment [9], the result was inactive. The AC50 in [2] is 3.62 µM (active); in [9] it was 19.5 µM (active).
As for `N#CN`, the outcome in experiment [1], in experiment [2], in experiment [4], in [5], in [6] and in [7] was inactive. The compound was called inactive in experiment [8] and in [9].
For the compound `COc1nn(CSP(=S)(OC)OC)c(=O)s1`, the outcome in [1], in experiment [2], in experiment [4], in experiment [5], in experiment [6] and in [7] was inactive. Moreover, the call in [8] and in experiment [9] was inactive.
As for `CCc1ccc(C(=O)NN(C(=O)c2cc(C)cc(C)c2)C(C)(C)C)cc1`, the call in experiment [1], in [2], in [4], in [6], in experiment [7] and in [8] was inactive. The AC50 in experiment [5] and in experiment [9] was 50 µM (active) in each case.
Consider `CCOCN(C(=O)CCl)c1c(C)cccc1CC`, for which the AC50 in experiment [1] was 82.5 µM (active); in experiment [4], 78.9 µM (active); in [9], 93.3 µM (active). Moreover, the compound was classed as inactive in [2], in experiment [5], in experiment [6], in [7] and in [8].
Turning to `CN1CSC(=S)N(C)C1`, the call in [1], in [2], in experiment [4], in [5], in [6] and in [7] was inactive. Also, the call in [8] and in [9] was inactive.
For `O=C1c2ccccc2C(=O)N1SC(Cl)(Cl)Cl`, the compound was called inactive in experiment [1], in experiment [2], in experiment [4], in [5], in [6] and in [7]. Further, the outcome in experiment [8] and in experiment [9] was inactive.

Source of the values: PubChem BioAssay (EPA / NIEHS).
